An excerpt weighted towards active compounds, which were near 7% of everything screened.
ADAM10 inh = inhibitors of human ADAM10; O14672; recombinant ADAM10, EDANS/DABCYL FRET peptide cleavage, 3 h; inhibition, % at 7 µM; 370,000 compounds, 0.62% hits; AID 720582;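 active = inhibition above a per-campaign cutoff equal to the mean of compounds falling between control-based bounds plus 3 SD, cut at about 20% in these data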
rCAG RNA binder = molecules binding r(CAG) RNA repeats | inhibition, % at 3 µM | r(CAG) RNA repeat, TO-PRO-1 dye displacement fluorescence | 370,000 compounds, 1.3% hits;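 active = inhibition above the plate cutoff, the mean of all test compounds on that plate plus 3 SD, cut at about 35% in these data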;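 also: higher means more dye released from RNA so lower well fluorescence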
KLK7 zymogen act = proKLK7 (human) activation, primary screen; P49862; purified proKLK7, EDANS-DABCYL substrate fluorescence; 100% is mature enzyme control, 0% vehicle; activation, % at 7 µM; 370,000 compounds, 0.9% hits;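 active = activation above the mean of all tested compounds plus 3 SD, computed per campaign excluding outliers beyond control limits, cut at about 13% in these data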
ADAM17 inh = inhibitors of human ADAM17; P78536; recombinant ADAM17, EDANS/DABCYL FRET peptide cleavage; inhibition, % at 6.95 µM; AID 720648; 370,000 compounds, 0.83% hits;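 active = inhibition above the mean of compounds lying between control limits plus 3 SD, set per campaign, cut at about 8.5% in these data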
AHR act = activates the human aryl hydrocarbon receptor; AHR-responsive luciferase reporter cells, luminescence; activation, % at 5 µM; 320,000 compounds, 2.5% hits; in the data active = activation above about 47%
Target sequence (P35869 whole entry, looked up): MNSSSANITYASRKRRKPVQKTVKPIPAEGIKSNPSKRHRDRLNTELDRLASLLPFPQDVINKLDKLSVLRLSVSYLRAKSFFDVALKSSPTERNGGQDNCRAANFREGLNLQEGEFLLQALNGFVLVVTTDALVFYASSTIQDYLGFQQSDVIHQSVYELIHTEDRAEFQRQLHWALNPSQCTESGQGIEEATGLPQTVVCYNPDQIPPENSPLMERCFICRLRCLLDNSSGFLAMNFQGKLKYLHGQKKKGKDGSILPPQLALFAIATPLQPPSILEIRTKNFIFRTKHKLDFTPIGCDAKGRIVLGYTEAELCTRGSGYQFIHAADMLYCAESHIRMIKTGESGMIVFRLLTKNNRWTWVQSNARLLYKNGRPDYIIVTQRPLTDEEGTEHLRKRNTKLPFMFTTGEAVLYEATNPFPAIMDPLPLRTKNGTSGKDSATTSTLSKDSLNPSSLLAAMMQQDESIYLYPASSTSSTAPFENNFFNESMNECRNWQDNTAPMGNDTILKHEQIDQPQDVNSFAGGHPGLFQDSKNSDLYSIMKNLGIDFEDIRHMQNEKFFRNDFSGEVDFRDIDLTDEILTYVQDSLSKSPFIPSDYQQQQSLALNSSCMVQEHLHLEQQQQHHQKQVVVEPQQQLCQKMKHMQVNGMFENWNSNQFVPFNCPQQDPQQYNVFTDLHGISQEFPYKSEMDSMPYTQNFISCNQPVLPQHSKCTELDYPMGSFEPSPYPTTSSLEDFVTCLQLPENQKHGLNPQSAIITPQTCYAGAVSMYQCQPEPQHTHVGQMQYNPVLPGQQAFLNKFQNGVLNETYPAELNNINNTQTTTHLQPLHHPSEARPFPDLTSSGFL
GRIN3A LBD mod = NR3A (human) ligand-binding domain modulation; NR3A LBD differential scanning fluorimetry, Tm shift; 0% = protein alone, 100% = glycine-bound protein; Tm shift relative to glycine control, % at 25 µM; 340,000 compounds, 2.5% hits;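 active = melting temperature shift of at least 10% of the positive control shift, at one fixed dose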
KLK7 act conf = proKLK7 activation, confirmation; shares compounds with KLK7 zymogen act; purified proKLK7, EDANS-DABCYL substrate fluorescence; scaled: vehicle 0, mature enzyme 100; activation, % at 7 µM; 3,200 compounds, 68% hits;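 active = activation, as change over the incubation, above the mean of all tested compounds plus 3 SD, cut at about 13% in these data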
EDANS-DABCYL int = counter-screen for kallikrein-7 activators: EDANS-DABCYL optical interference; AID 686952; activation, % at 7 µM; shares compounds with KLK7 zymogen act; EDANS-DABCYL substrate fluorescence interference, no enzyme, 4 h; solvent 0%, active enzyme control 100%; 3,200 compounds, 80% hits;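 active = activation above the all-compound mean plus 3 SD, ignoring values outside control-based bounds, cut at about 4.8% in these data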;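 also: value is the 4 h activation minus the activation read at time zero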
EDANS interf = optically interferes with EDANS-DABCYL fluorescence, kallikrein-7 activator counter-screen; shares compounds with KLK7 zymogen act; EDANS-DABCYL peptide fluorescence interference, no enzyme; EC50, µM; 250 compounds, 20% hits; AID 720493;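 active = compounds that raise the fluorescence signal in this interference counterscreen, with EC50 at or below 10 µM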;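 also: intact quenched peptide substrate alone read at 355 nm excitation and 520 nm emission; signal is fluorescence gain from T0 to T4 after four hours at room temperature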
A number is an active result; n = inactive; x = no result given.

SMILES	ADAM10 inh	rCAG RNA binder	KLK7 zymogen act	ADAM17 inh	AHR act	GRIN3A LBD mod	KLK7 act conf	EDANS-DABCYL int	others
CCCCCCCCN1C(=O)[C@H](CC(=O)NCCc2ccccc2OC)C[C@@]2(C(=O)OC)CC(C)(C)CC=C12	n	n	n	n	x	x	x	x
Cc1cccc(/N=C/c2nc(-c3ccccc3Br)oc2O)n1	n	n	n	n	n	n	x	x
c1ccc(CNCc2ccco2)cc1	n	n	n	n	n	n	x	x
O=C(Nc1c(-c2ccccc2)nc2ncccn12)c1ccccc1	n	n	12.7	n	x	x	59.8	13.6	EDANS interf=n
COc1ccc(-n2nc(C(=O)NCC(=O)Nc3cc(OC)c(OC)c(OC)c3)c3ccccc3c2=O)cc1OC	n	n	42	n	n	n	66	66
CC(C)(C)c1nnc(NS(=O)(=O)c2cc(Cl)ccc2Cl)s1	n	n	n	n	n	n	x	x
COC(=O)[C@]12C[C@H](CC(=O)NCCCCc3ccccc3)C(=O)N(Cc3ccccc3)C1=C[C@H](COCc1ccccc1)O[C@@H]2C	n	n	n	n	x	x	x	x
C=C1C(=O)OCC2C(C(=O)O)=CC3C(C)C(C)=CC123 (centres undefined)	n	n	n	n	x	x	x	x
O=C(CSc1ncn(-c2ccccc2)n1)Nc1ccc(Br)cn1	n	n	n	n	n	n	x	x
Oc1ccc(Br)cc1CNc1ccccn1	n	n	n	n	n	n	x	x
COc1ccc(S(=O)(=O)Nc2ccc3c(c2)C(=O)N([C@H](C)CO)C[C@H](C)[C@@H](CN(C)C(=O)Nc2ccc(C(F)(F)F)cc2)O3)cc1	n	n	n	n	n	n	x	x
COc1ccccc1CCn1cnc(-c2ccc(Br)cc2)c1CC(C)C	n	n	n	n	x	x	x	x
COc1cccc(CNC(=O)C2CCC(CNS(=O)(=O)c3cccc4cccnc34)CC2)c1OC (centres undefined)	n	n	n	n	x	x	x	x
O=C1c2ccccc2NC(c2ccccn2)N1c1ccccc1F (centres undefined)	n	n	18	n	n	n	22	22
Cc1nn(-c2ccccc2)c(C)c1/C=N/NC(=O)CSc1nc2ccccc2c(=O)n1-c1ccc(Br)cc1	n	n	n	n	n	n	x	x
CC(C)(C)NC(=O)C(c1cc2ccccc2o1)n1c(-c2ccc(-c3ccccc3)cc2)nc2ccccc21 (centres undefined)	n	n	25.2	n	x	x	n	n
O=C(Nc1ccc(-c2cn3ccsc3n2)cc1)c1ccc(F)c(S(=O)(=O)N2CCOCC2)c1	n	n	18	n	n	25	n	6.1
O=C(O)CCN1C(=O)/C(=C/c2ccc(F)cc2F)SC1=S	n	x	x	n	x	x	x	x
C[C@H]1COc2cccc(N3CCCC3)c2S(=O)(=O)N1	n	n	n	n	x	x	x	x
COc1ccc(NC(=O)CSc2n[nH]c(C)c2[N+](=O)[O-])cc1	n	n	n	n	n	n	x	x
Cn1c(=O)c2[nH]c(-c3ccccc3Cl)c(O)c2n(C)c1=O	n	n	58	n	n	n	71	77
COc1ccc(/C=N\NC(=O)Cc2cccs2)c(OC)c1OC	n	n	n	n	x	x	x	x
COc1ccc(NC(=S)NNC(=O)c2cccs2)cc1	n	n	21	n	n	n	n	8.5
CCOC(=O)[C@@]12CN(C(=O)OC(C)(C)C)CC=C1N(Cc1ccc(OC)cc1)C(=O)[C@H]2CC(=O)NCCc1ccccc1OC	n	n	n	n	x	x	x	x
Cc1ccc2nc(N3CCN(C(=O)CCC(=O)O)CC3)nc(-c3ccccc3)c2c1	n	n	27	n	n	n	n	n
SMILES	ADAM10 inh	rCAG RNA binder	KLK7 zymogen act	ADAM17 inh	AHR act	GRIN3A LBD mod	KLK7 act conf	EDANS-DABCYL int	others
COc1ccc(C(=O)Nc2cccc(NC(=O)c3cccs3)c2)cc1OC	n	n	35	n	n	n	22	29
CC(C)C(NS(=O)(=O)c1ccc2c3c(cccc13)C(=O)N2)C(=O)O (centres undefined)	n	n	25	n	n	n	23	33
COc1ccc2nc(NS(=O)(=O)c3ccc(NC(C)=O)cc3)sc2c1	n	n	n	n	n	n	x	x
N#Cc1c(-c2ccco2)cc(-c2cccnc2)nc1N	n	n	20	n	n	n	42	43
C[C@H](O)[C@@H]1C(=O)N2CCc3c([nH]c4ccccc34)[C@@H]2C[C@@H]1N(C)Cc1ccc2c(c1)OCO2	n	n	26	n	x	x	n	n
OCc1ccc(-c2cccc3nccn23)cc1	n	n	15.8	n	x	x	14.5	13.8
COc1ccc(-c2c(C)oc3c(CN4CCN(C)CC4)c(O)ccc3c2=O)cc1	n	n	58.9	n	n	n	40.2	49.6
COc1ccc(OC)c(/C=N/NC(=O)CC2C(=O)NN=C2C)c1 (centres undefined)	n	n	77	n	n	n	45	39
O=C(C[C@H]1C[C@H](C(=O)N2CCCCC2)[C@@]2(CCc3ccccc3)c3[nH]c4cc(-c5ccco5)ccc4c3CCN2C1=O)NCCN1CCOCC1	n	n	22	n	x	n	17	5.7	EDANS interf=8.6
C(=C\c1ccco1)/c1ccc2ccccc2n1	n	n	n	n	n	n	x	x
Cc1cc(C)c2c(n1)nn1c(NCCOCCO)cc(C)nc21	n	n	61	n	n	n	78	80
COc1ccc(OC)c(/C=C/C(=O)OCC(=O)NCc2cccs2)c1	n	n	15	n	n	n	n	21
Cc1cc(C)c(S(=O)(=O)Nc2ccc(O)cc2)c(C)c1	n	n	n	n	n	n	x	x
CNC(=O)c1ccc(Nc2nc(-c3ccccc3)nc3ccccc23)cc1	n	n	n	n	n	n	x	x
CCS(=O)(=O)Nc1ccc(-c2nc3cccnc3s2)cc1	n	n	64	n	66	n	60	68
COc1ccc2nc(C(F)(F)C(F)(F)F)c(C#N)c(N)c2c1	n	n	50	n	n	22	n	n
O=C(Nc1cccc(S(=O)(=O)N2CCCCCC2)c1)C1CCC1	n	n	n	n	n	n	x	x
Nc1ncccc1OCc1cccc(C(F)(F)F)c1	n	n	n	n	n	n	x	x
COc1ccc2c(c1)c1ncn(CCN3CCCC3)c(=O)c1n2C	n	n	24	n	n	n	n	5.9
COC(=O)[C@@H](Cc1ccccc1)N[C@H](/C=C/c1ccccc1)[C@@H](O)Cc1ccccc1	n	n	n	n	x	x	x	x
COc1cc2ccc(=O)oc2cc1O	n	n	95	n	n	n	77	83
Nc1[nH]c(C(=O)c2ccccc2)c(-c2ccc(Cl)cc2Cl)c1C(=O)NCCC1=CCCCC1	n	x	x	n	x	x	x	x

Screens: PubChem, several laboratories
